# Assay results from PubChem BioAssay (NCATS).
# Where “and” joins values, the source holds several entries; their conditions need not be identical. Equal values may be shown once. Inconclusive results are not listed. Entries that show only a call come without a potency. Calls of active or inactive are those of the source. Unless noted, the call rests on the fitted dose curve; in most records, active means well fitted inhibition curve with a large enough effect; inconclusive means small, poorly fitted or top-dose-only effect; inactive means flat fitted curve, though single readings scatter.
# Test system: not listed separately
# Assay: P-glycoprotein substrates identified in KB-8-5-11 adenocarcinoma cell line, qHTS therapeutic library screen (AID 1346987); further: nearly all actives have a fitted effect of over 65% in size; further: potency means the concentration at half of the fitted maximal effect
# Conditions: KB-8-5-11 (P-gp overexpressing) viability, CellTiter-Glo, 72 h; series mostly up to 44.5 µM
# In short: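 Compounds are pinned in dose-response onto KB-8-5-11 cells (500 cells/well, colchicine-free medium) and left 72 h at 37 degree C. CellTiter-Glo luminescence then yields AC50 values.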
row,SMILES,Potency
1,O=C(O)CCCCCCNC1c2ccccc2CCc2ccccc21,inactive
2,CC[C@H]1C[C@@H]2C[C@H]3c4[nH]c5ccc(OC)cc5c4CCN(C2)[C@@H]13,inactive
3,CCOC(=O)c1ncn2c1CN(C)C(=O)c1c(I)cccc1-2,inactive
4,CCCCC1C(=O)NC(=O)N(C2CCCCC2)C1=O (stereo not drawn),inactive
5,O=C(O)Cc1ccccc1,inactive
6,CCC(=O)OC1(c2ccccc2)CCN(C)CC1,inactive
7,COc1ccc2c(C(=O)c3ccc(Cl)cc3)c(C)n(CC(=O)O)c2c1,inactive
8,CNC(C)Cc1ccc2c(c1)OCO2 (stereo not drawn),inactive
9,CCC1(c2cnc[nH]2)Cc2ccccc2C1,inactive
10,COc1cc(C[C@@H](C)N)c(OC)cc1Br,inactive
11,COc1ccc2c3c1O[C@H]1[C@@H](O)C=C[C@H]4[C@@H](C2)N(C)CC[C@@]341,inactive
12,C[C@@H]1C[C@@H]([C@H](O)CC2CC(=O)NC(=O)C2)C(=O)[C@@H](C)C1,2.31 µM (active) and 590 nM (active)
13,COP(=S)(OC)Oc1ccc(S(N)(=O)=O)cc1,inactive
14,O=C(N[C@H]1N=C(c2ccccc2F)c2cccc3c2N(CC3)C1=O)c1cc2ccccc2[nH]1,inactive
15,NC(=O)CN1CCCC1=O,inactive
16,COc1ccc(C(=O)N2CCCC2=O)cc1,inactive
17,Cc1nnc2n1-c1sc(CCC(=O)N3CCOCC3)cc1C(c1ccccc1Cl)=NC2,inactive
18,CN(C)CCc1c[nH]c2ccc(O)cc12,inactive
19,CNC(C)Cc1ccccc1OC (stereo not drawn),inactive
20,Cc1cccc(Cc2cnc[nH]2)c1C,inactive
21,CC(Cc1ccc2c(c1)OCO2)NO (stereo not drawn),inactive
22,CCOP(=S)(OCC)O/N=C(\C#N)c1ccccc1,inactive
23,Cc1nc2ccccc2c(=O)n1-c1ccccc1Cl,inactive
24,COc1ccc2[nH]cc(CCN(C(C)C)C(C)C)c2c1,inactive

# Test system: not listed separately
# Assay: Natriuretic polypeptide receptor (hNpr1) antagonism - Pilot counterscreen GloSensor control cell line (AID 1347045; calls by dose curve)
# Conditions: HEK293 cGMP GloSensor cells, SNP-stimulated luminescence, 20 min; series mostly up to 38.3 µM
# In short: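 Control counterscreen: luciferase cGMP-biosensor HEK293 cells (no Npr1) received compound for 30 min at room temperature after GloSensor substrate loading. Luminescence was measured before and 20 min after soluble guanylyl cyclase activation by 50 uM nitroprusside.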
row,SMILES,outcome
1,COC(=O)C1=CCCN(C)C1,inactive
2,NC(=O)CN1CCCC1=O,inactive
3,COc1ccc(C(=O)N2CCCC2=O)cc1,inactive

# Biological target: Atrial natriuretic peptide receptor 1 (Homo sapiens) (UniProt P16066)
# Assay: Natriuretic polypeptide receptor (hNpr1) antagonism - Pilot screen (AID 1347049; calls by dose curve;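 further: agonist-evoked cGMP luminescence read 20 min after hNppA addition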)
# Conditions: hNpr1 cells, antagonist mode cGMP read-out; series mostly up to 57.5 µM
# In short: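 cGMP-sensor HEK293/hNpr1 cells, 1500/well, plated overnight at 37C. 2% GloSensor reagent, 2 h RT. Compound (23 nL pin transfer) 30 min RT, baseline luminescence pre-read. 0.1 nM hNppA, 20 min RT, post-read.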
# Atrial natriuretic peptide receptor 1 (Homo sapiens), sequence (P16066 whole entry, looked up): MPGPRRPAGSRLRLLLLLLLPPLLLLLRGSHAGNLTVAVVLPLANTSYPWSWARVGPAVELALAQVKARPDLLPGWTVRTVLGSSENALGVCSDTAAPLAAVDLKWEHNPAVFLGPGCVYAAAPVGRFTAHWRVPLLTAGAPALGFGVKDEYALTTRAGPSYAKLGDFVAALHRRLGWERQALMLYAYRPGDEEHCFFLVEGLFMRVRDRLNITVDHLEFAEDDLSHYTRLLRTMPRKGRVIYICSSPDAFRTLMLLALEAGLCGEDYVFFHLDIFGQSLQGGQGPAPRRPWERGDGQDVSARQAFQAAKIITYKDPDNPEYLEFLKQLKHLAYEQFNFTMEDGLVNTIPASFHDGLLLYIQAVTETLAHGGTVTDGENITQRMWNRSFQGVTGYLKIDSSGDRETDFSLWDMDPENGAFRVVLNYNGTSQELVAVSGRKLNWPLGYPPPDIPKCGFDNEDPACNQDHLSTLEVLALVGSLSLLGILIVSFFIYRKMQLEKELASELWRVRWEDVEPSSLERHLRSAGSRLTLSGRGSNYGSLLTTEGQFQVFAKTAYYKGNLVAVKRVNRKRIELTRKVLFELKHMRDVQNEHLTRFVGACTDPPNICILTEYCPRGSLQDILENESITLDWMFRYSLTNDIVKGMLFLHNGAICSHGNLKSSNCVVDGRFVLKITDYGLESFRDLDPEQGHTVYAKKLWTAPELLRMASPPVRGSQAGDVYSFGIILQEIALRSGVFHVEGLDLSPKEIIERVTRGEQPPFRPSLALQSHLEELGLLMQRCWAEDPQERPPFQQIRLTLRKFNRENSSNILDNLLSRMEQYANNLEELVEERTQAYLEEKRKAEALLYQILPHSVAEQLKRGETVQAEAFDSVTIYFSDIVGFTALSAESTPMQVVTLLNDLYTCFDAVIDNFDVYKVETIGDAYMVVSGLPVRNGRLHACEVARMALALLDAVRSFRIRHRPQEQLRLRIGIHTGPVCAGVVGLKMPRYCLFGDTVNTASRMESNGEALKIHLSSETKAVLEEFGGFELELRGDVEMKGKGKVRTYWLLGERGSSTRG
row,SMILES,outcome
1,COC(=O)C1=CCCN(C)C1,inactive
2,NC(=O)CN1CCCC1=O,inactive
3,COc1ccc(C(=O)N2CCCC2=O)cc1,inactive

# Biological target: Atrial natriuretic peptide receptor 2 (Homo sapiens) (UniProt P20594)
# Assay: Natriuretic polypeptide receptor (hNpr2) antagonism - Pilot subtype selectivity assay (AID 1347050; calls by dose curve)
# Conditions: NPR2-expressing cells, cGMP antagonist-mode read-out; series mostly up to 38.3 µM
# In short: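 Luminescence from a genetically encoded cGMP luciferase biosensor in hNpr2-expressing HEK293 cells is read before and 20 min after adding 1 nM hNppC. Test compounds, in interplate 1:5 titrations, are added 30-50 min ahead of the agonist.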
# Atrial natriuretic peptide receptor 2 (Homo sapiens), sequence (P20594 whole entry, looked up): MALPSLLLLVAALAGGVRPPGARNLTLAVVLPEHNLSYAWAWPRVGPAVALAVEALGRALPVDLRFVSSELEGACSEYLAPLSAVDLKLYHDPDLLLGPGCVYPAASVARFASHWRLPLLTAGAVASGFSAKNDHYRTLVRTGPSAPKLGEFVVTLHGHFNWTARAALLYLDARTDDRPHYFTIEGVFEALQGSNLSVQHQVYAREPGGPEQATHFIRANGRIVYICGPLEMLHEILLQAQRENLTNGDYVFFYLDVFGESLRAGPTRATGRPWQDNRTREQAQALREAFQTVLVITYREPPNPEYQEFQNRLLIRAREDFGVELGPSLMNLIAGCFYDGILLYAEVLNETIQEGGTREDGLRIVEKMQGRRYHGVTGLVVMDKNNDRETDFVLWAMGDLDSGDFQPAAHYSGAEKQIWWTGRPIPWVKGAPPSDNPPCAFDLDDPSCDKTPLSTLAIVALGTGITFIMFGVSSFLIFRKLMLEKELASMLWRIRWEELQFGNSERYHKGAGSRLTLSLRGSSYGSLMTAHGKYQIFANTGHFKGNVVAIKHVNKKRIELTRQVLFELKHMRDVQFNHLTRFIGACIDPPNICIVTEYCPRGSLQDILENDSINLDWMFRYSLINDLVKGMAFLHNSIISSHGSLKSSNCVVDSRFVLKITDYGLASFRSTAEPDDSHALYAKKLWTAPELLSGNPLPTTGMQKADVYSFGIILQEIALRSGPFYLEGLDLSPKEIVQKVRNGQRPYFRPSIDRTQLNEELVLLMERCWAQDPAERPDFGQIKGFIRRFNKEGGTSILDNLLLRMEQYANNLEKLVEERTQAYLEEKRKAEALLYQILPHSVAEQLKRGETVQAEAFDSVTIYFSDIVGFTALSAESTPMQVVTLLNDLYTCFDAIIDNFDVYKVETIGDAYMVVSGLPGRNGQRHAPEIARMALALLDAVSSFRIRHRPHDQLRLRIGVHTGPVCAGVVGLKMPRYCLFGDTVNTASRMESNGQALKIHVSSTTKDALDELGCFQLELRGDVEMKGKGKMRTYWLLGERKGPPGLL
row,SMILES,outcome
1,COC(=O)C1=CCCN(C)C1,inactive
2,NC(=O)CN1CCCC1=O,inactive
3,COc1ccc(C(=O)N2CCCC2=O)cc1,inactive
